Screening data: PubChem BioAssay, University of Kansas High Throughput Screening Laboratory
mHTT CaM bind – disrupts binding of mutant huntingtin to calmodulin; P42858; AlphaScreen His-mHTT/GST-CaM binding, luminescence; inhibition, % at 15 µM; actives 3.6% (n = 190,000)
Target sequence (P42858 whole entry, looked up, change not shown): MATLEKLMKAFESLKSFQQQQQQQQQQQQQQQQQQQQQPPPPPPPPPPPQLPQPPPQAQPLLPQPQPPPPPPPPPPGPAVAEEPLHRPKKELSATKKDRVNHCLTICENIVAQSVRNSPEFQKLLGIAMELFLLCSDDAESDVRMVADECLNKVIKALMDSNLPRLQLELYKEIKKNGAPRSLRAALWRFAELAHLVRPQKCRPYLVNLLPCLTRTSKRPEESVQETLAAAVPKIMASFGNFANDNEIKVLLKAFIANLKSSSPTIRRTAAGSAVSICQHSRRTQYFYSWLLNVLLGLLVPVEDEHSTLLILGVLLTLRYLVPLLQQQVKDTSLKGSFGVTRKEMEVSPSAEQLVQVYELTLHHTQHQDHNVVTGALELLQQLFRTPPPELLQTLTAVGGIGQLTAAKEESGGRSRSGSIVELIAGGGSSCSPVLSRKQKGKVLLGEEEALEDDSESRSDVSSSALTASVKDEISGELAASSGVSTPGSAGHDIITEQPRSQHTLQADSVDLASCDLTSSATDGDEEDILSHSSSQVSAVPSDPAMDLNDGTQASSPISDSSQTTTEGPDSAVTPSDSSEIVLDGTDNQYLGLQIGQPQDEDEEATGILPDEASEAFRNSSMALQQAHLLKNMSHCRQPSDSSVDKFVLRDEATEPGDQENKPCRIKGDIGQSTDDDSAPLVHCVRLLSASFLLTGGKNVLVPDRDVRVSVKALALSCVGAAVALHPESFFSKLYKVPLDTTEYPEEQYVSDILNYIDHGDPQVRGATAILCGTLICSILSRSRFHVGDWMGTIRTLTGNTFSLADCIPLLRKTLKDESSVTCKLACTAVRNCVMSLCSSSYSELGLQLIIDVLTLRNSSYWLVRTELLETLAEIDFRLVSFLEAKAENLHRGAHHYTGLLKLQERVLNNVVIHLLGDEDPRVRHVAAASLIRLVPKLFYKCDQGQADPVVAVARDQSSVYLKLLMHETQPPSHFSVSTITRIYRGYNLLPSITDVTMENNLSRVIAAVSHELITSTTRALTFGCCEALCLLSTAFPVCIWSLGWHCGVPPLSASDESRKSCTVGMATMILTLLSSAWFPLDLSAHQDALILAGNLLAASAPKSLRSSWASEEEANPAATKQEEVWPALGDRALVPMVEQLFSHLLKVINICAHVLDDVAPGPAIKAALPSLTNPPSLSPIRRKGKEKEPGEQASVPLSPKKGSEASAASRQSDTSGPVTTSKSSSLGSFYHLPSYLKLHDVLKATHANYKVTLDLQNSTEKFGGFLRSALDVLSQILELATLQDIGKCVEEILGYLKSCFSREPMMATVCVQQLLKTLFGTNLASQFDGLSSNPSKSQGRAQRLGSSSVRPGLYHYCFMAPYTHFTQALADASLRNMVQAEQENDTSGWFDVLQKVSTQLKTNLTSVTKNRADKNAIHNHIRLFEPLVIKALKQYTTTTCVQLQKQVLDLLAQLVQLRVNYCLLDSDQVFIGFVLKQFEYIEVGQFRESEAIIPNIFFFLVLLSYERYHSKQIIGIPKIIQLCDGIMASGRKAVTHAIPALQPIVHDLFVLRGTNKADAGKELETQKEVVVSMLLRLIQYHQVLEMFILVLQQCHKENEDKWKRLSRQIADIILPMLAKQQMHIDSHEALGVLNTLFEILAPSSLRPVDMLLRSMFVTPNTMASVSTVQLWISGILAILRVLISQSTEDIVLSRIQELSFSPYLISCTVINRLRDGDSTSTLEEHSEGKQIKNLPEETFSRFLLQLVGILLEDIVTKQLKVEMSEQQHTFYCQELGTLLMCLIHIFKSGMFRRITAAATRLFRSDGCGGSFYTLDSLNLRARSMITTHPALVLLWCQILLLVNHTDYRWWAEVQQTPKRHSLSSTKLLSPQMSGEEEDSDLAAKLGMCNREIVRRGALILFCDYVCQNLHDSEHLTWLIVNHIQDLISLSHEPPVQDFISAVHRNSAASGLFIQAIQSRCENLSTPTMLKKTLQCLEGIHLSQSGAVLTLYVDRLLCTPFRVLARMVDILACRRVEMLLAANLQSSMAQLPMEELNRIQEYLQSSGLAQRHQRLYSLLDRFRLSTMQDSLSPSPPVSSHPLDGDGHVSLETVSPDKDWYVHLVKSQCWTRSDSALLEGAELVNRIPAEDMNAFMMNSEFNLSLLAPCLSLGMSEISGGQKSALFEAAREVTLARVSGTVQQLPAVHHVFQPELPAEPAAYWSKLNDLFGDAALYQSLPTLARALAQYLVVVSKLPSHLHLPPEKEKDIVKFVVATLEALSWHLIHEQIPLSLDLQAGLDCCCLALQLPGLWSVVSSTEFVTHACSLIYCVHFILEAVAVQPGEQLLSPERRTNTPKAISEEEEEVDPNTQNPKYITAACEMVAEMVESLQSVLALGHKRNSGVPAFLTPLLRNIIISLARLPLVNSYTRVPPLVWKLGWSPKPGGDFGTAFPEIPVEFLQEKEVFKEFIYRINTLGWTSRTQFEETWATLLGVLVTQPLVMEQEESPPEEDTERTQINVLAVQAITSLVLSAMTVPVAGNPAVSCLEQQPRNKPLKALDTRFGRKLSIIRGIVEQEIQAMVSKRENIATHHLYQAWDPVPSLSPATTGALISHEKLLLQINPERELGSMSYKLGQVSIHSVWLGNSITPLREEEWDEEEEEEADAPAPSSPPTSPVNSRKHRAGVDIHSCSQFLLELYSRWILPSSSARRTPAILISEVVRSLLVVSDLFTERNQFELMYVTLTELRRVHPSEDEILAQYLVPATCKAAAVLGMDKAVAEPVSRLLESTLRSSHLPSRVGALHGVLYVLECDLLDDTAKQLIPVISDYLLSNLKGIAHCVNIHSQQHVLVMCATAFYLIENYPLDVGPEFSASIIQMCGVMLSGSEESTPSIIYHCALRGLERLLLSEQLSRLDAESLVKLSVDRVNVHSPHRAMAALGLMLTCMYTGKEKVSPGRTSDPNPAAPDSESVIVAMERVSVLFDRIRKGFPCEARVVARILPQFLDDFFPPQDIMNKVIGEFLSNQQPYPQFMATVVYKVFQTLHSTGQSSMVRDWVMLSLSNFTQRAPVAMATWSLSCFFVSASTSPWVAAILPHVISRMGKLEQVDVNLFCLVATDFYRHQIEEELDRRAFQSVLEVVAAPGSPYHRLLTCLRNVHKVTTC
Pf apPOL block – Pf-apPOL DNA polymerase inhibition; Recombinant Pf-apPOL, molecular beacon fluorescence, 1.5 h; inhibition, % at 10 µM; actives 0.25% (n = 210,000); AID 1794808
Numbers stand for hits; . = inactive; / = no result given; ! = not active in a repeat. Only some compounds are listed: those with a hit (about 3.5% of all), similar ones and a draw of the others. Rule as the data show it: active = inhibition above about 50%; inactive = the rest.

SMILES	mHTT CaM bind	Pf apPOL block
COc1cccc(/C=C2\CCC3=C2OC(N)=C(C#N)C3c2cccc(OC)c2)c1 (stereo not drawn)	78	.
O=C(Nc1ccc2c(N3CCOCC3)ncnc2c1)c1cccc(F)c1	.	.
C=CCc1cc(OC)ccc1OCC(O)CN1CCN(c2ccccc2F)CC1 (stereo not drawn)	.	.
COc1ccc(C(=O)C=Cc2ccc(OC)c(OC)c2)c(OC)c1	.	.
O=C(Cc1ccc(F)cc1)N(CCCn1ccnc1)c1nc2c(Cl)cccc2s1	91	.
CC1=C(C(=O)Nc2cc(F)ccc2F)C2(CCCCC2)OC1=O	.	.
O=C(Nc1cc(-c2cccs2)nn1-c1ccc(I)cc1)C1CCC1	/	.
CCOC(=O)C1CCN(S(=O)(=O)c2ccc3[nH]c4c(c3c2)CCCCC4)CC1	71.3	.
Cc1cccc(C(=O)Nc2cccc(C(=O)Nc3nccs3)c2)c1	.	.
Cc1cccc(CNC(=O)c2cc3n(n2)CCCN(Cc2cccc(C)c2)C3=O)c1	.	.
O=C(NCc1ccccc1F)C1CCN(c2nnc(-c3ccccc3)o2)CC1	.	.
CCOc1ccccc1C1CC(=O)Nc2c1c(C)nn2-c1nc2ccccc2s1 (stereo not drawn)	.	.
COCCNC(=O)c1cncc(-c2ccc(Cl)cc2)c1	.	.
CCCCC[C@@H](C)N1C[C@H](COCc2ccccc2)Oc2cc(N3CCC[C@@H]3CO)ccc2S1(=O)=O	.	.
Cc1ccc(-c2csc(=Nc3cccc(Cl)c3)n2CCO)cc1	93.0	.
Cn1cc2c(c1-c1ccccc1)c(=O)n(C)c(=O)n2C	.	.
CCOc1ccc(C2=C/C(=C\c3cccs3)C(=O)O2)cc1	.	52
O=C(O)/C(=C\c1ccc2c(c1)OCO2)NC(=O)c1ccccc1Br	.	.
CCn1nnc2c(SCc3cc(OC)cc(OC)c3)ncnc21	.	.
Cc1ccc(C(=O)COC(=O)c2cccc([N+](=O)[O-])c2)cc1	.	.
Cc1ccccc1NC(=O)CN1C(=O)C(c2ccc(F)cc2)=NC12CCCCC2	50	.
Cc1ccc(-c2csc(N)n2)c(C)c1	.	.
Cc1ccc(-c2csc(Nc3ccc(F)cc3)n2)cc1	.	.
CN1CCN(c2ccc(S(=O)(=O)Nc3cc(C(=O)O)cc(C(=O)O)c3)cc2[N+](=O)[O-])CC1	.	.
CC1(C)CC(=O)C2=C(C1)Nc1ccccc1NC2c1ccccc1 (stereo not drawn)	.	.
SMILES	mHTT CaM bind	Pf apPOL block
C=CCSc1nnc2c(n1)OC(c1ccc(F)cc1)N(C(C)=O)c1ccccc1-2 (stereo not drawn)	.	.
CCSC1=C(C#N)C(Cc2ccccc2)C2=C(CCCC2=O)N1 (stereo not drawn)	.	.
COc1ccc(CNC(=O)CN(Cc2ccccc2)S(=O)(=O)c2ccc(F)cc2)cc1	.	.
Cn1c2ccc(Br)cc2c2nnc(SCN3C(=O)c4ccccc4C3=O)nc21	.	.
CSc1ccc(N2CC(c3nnc(NC(=O)c4cccc(F)c4)o3)CC2=O)cc1 (stereo not drawn)	62.4	.
CCOC(=O)N1CCN(C(=O)c2cc(-c3ccco3)[nH]n2)CC1	.	.
COc1cccc(C2=NN(C(=O)CN(C)C(C)=O)C(c3ccc(F)cc3)C2)c1 (stereo not drawn)	.	.
Cc1cccc(N2COc3cc4c(cc3C2)OCO4)c1	59	.
Cc1cccc(CNC(=O)c2nn(C)c3c2CN(C(=O)C2CC2)CC3)c1	.	.
O=C(CSc1nnc(-c2cccc(F)c2)n1-c1ccccc1)NCCc1ccccc1	.	.
O=c1/c(=C/C=C/c2ccccc2)sc2nc(-c3cccs3)nn12	52	.
CN(C)CCNC(=O)c1ccc(S(=O)(=O)N2CCCC2)cc1	.	55
Cc1cccc(NC2=C(N(C)C)C(=O)c3ccccc3C2=O)c1	.	.
COc1cc(OC)c(C2N(c3ccc(Cl)cc3)C(=O)C3CCCN32)cc1OC (stereo not drawn)	67	.
CCn1c(N2CCC(C(=O)NCCC3=CCCCC3)CC2)cc(=O)n(C)c1=O	51	.
Cc1ccc(CN2C(=O)CCC2(C)C(=O)NC2CCCC(C)C2C)cc1 (stereo not drawn)	.	.
CCOc1ccc(C2=NC3(CCN(C)CC3)NC(c3cccc(OCC)c3O)C2)cc1 (stereo not drawn)	.	.
Cn1nc(C(=O)NCc2ccc(F)cc2)c2c1CCN(C(=O)c1ccccc1Cl)C2	55	.
Cc1[nH]c2ccccc2c1C(=O)CN1CCCC1	59	.
COCC(=O)N1CCCC2(C1)Nc1ccccc1NC2=NCc1ccccc1 (stereo not drawn)	51.0	.
COc1ccc(C(=O)COc2ccc3c(=O)c(-c4ccc(OC)c(OC)c4)c(C)oc3c2)cc1	.	.
COc1ccc(CN2CCc3nc(N4CCN(c5ncccn5)CC4)ncc3C2)cc1	100.2	.
COc1ccc(C2CC(c3ccc(Br)cc3)Nc3ncnn32)c(OC)c1 (stereo not drawn)	57	.
O=C(c1ccc(C(F)(F)F)cc1)N1CCC(Cc2nnc(-c3ccccc3)o2)CC1	57	.
CCn1c(=O)c(N2CCCC(C(=O)NCCCN3CCCCCC3)C2)nc2ccccc21 (stereo not drawn)	93.6	.
SMILES	mHTT CaM bind	Pf apPOL block
COc1ccc(-c2c(C)oc3c(CN4CCCCC4)c(O)ccc3c2=O)cc1	.	.
COc1ccc(OC)c(CCNC(=O)CCC(=O)N2CC3CCCN3c3ccccc32)c1 (stereo not drawn)	52.6	.
Cc1ccc(S(=O)(=O)c2nc(CC(C)C)oc2N2CCCCC2)cc1	.	.
Nc1nc2ccccc2n1Cc1ccccc1	.	.
COc1ccc(-c2csc(Nc3ccccn3)n2)cc1OC	.	.
COc1ccccc1NC(=O)c1nn(C)cc1Br	.	61.2
Cn1cccc1CN1CCC(c2nc(-c3ccccc3)no2)C1 (stereo not drawn)	50	.
CC(C)Cn1cc2c3c(cccc31)CN(C(=O)c1ccncc1)CC2	55	.
Cc1ccc2nsnc2c1Br	.	/
COc1ccc(C(C)NC(=O)C2CCN(c3nnc(-c4ccc(C)cc4)o3)CC2)cc1 (stereo not drawn)	.	.
O=[N+]([O-])c1ccc2nc(CCCCc3nc4ccc([N+](=O)[O-])cc4[nH]3)[nH]c2c1	.	.
CCn1c(SCC(=O)c2ccc3c(c2)OCCO3)nc2sc3c(c2c1=O)CCC3	.	.
CCOc1ccccc1Nc1nc(-c2ccccn2)cs1	.	.
COCCN=C1Nc2ccccc2NC12CCCN(C(=O)c1cc(F)ccc1F)C2 (stereo not drawn)	.	.
CC(=NNc1nnc(-c2ccccc2)c(-c2ccccc2)n1)c1ccco1	/	.
Cc1ccc(C(=O)N2CCC3(CC2)NC(=O)c2cc(Cl)ccc2N3C)cc1	.	.
CCN(CC)Cc1c(O)ccc2c1OC(=Cc1ccccc1C)C2=O	.	.
Cc1ccccc1CNc1ccc2cn[nH]c2c1	62	.
CCn1ccc(C(=O)N2CCCC3(C2)Nc2ccccc2NC3=NCc2ccccc2)n1 (stereo not drawn)	.	.
O=C(Cc1ccsc1)N1CCc2c(nc3cc[nH]n3c2=O)C1	.	.
CCn1cnc2ccc(-c3noc(Cc4ccccc4Cl)n3)cc21	.	.
COc1ccc(NC(=O)CN2C(=O)C(c3ccc(C)cc3)=NC23CCCCC3)cc1	.	.
CCN1C(=O)CCc2cc(C(=O)N3CCN(C)CC3)ccc21	.	.
